Activity calls are given as the source filed them. No rule for the calls is given here.

For this test the following is noted: Ebola virus entry assay, reporter ratio channel; Channel type: primary.
As for `CCCCC(CC)COC(=O)c1ccc(N(C)C)cc1` (stereo not drawn), the outcome was inactive.

Take `CCCOC(=O)c1ccc(O)cc1`: the result was inactive.

On to `Nc1ccc(S(=O)(=O)Nc2ccccc2)cc1`, for which the result was inactive.

Regarding `C[C@@H](N)C(=O)O`, the outcome was inactive.

Take `Nc1nc2ccc([N+](=O)[O-])cc2s1`: the outcome was inactive.

For the compound `O=C(O)Cc1ccccc1Oc1ccc(Cl)cc1Cl`, the outcome was inactive.

`O=C(Oc1ccccc1)c1cccc(C(=O)Oc2ccccc2)c1`: the outcome was inactive.

`CC(=O)N[C@@H](CCC(N)=O)C(=O)O`: the outcome was inactive.

With `C/C(=C1\CCOC(=O)S1)N(C=O)Cc1cnc(C)nc1N`, the result was inactive.

`CCCCCCCCCCCCCC[N+](C)(C)C`: the AC50 (as a rule, the midpoint of the concentration-response curve, whichever way the signal moves) is 25.1 µM (active).

As to `O=[N+]([O-])c1cccc(S(=O)(=O)NCCNS(=O)(=O)c2cccc([N+](=O)[O-])c2)c1`, the outcome was inactive.

As for `CCN(CC)c1ccc(C(=C2C=CC(=[N+](CC)CC)C=C2)c2cc(S(=O)(=O)O)ccc2S(=O)(=O)[O-])cc1`, the outcome was inactive.

With `CCCCCCCCCCC(CO)CCCCCCCC` (stereo not drawn), the result was inactive.

For the compound `CN(C(=O)C(Cl)Cl)c1ccc(OC(=O)c2ccco2)cc1`, the outcome was inactive.

Turning to `O=C(O)CC(O)C(=O)O` (stereo not drawn), the result was inactive.

As to `CC(=O)[O][Hg][c]1ccccc1`, the AC50 is 4.47 µM (active).

For `N#C/C(=C1\SCC(c2ccccc2Cl)S1)n1ccnc1` (stereo not drawn), the result was inactive.

For the compound `C[C@]12C[C@H](O)[C@H]3[C@@H](CCC4=CC(=O)CC[C@@]43C)[C@@H]1CC[C@@H]2C(=O)CO`, the outcome was inactive.

Consider `C[C@H](CN1CCCC1)C(=O)c1ccc(C(F)(F)F)cc1`, for which the result was inactive.

`CCCCOC(=O)c1ccccc1C(=O)OCc1ccccc1`: the result was inactive.

Turning to `Cc1ccccc1N=Nc1ccc(N=Nc2c(O)ccc3ccccc23)c(C)c1`, the result was inactive.

Take `Nc1c(Cl)c(Cl)c(Cl)c(Cl)c1Cl`: the outcome was inactive.

Regarding `CN(C)c1ccc(N=NS(=O)(=O)O)cc1`, the result was inactive.

On to `CCC(=O)O[C@@H]1C=C2CCC3C(CCC4(C)C3CC[C@@H]4OC(=O)CC)C2CC1` (stereo partly drawn), for which the outcome was inactive.

For `O=S(=O)(O)C(F)(F)C(F)(F)C(F)(F)C(F)(F)F`, the result was inactive.

In the case of `c1ccc2[nH]ccc2c1`, the outcome was inactive.

With `Fc1cc(Br)ccc1CBr`, the result was inactive.

Consider `COc1c(N2CCNC(C)C2)c(F)cc2c(=O)c(C(=O)O)cn(C3CC3)c12` (stereo not drawn), for which the outcome was inactive.

Turning to `O=C(O)CNC(=O)CNC(=O)CNC(=O)CSC(=O)c1ccccc1`, the result was inactive.

In the case of `CCOC(=O)C(=O)CCCCCCl`, the outcome was inactive.

For the compound `O=C(O)c1ccccn1`, the result was inactive.

Regarding `Nc1cccc2c(N)cccc12`, the concentration at half-maximal activity (AC50) was 35.5 µM (active).

Consider `C#CC(C)(CC)OC(=O)c1ccccc1C(=O)O` (stereo not drawn), for which the outcome was inactive.

As for `CCN1CCN(c2cc3c(cc2F)c(=O)c(C(=O)O)cn3C2CC2)CC1`, the result was inactive.

`Cc1c(C)c2c(c(C)c1OC(=O)c1cccnc1)CC[C@@](C)(CCC[C@H](C)CCC[C@H](C)CCCC(C)C)O2`: the outcome was inactive.

On to `CCCN(CCC)c1c([N+](=O)[O-])cc(S(N)(=O)=O)cc1[N+](=O)[O-]`, for which the AC50 was 8.91 µM (active).

Turning to `Cc1cc(-c2ccccc2)nnc1NCCN1CCOCC1`, the result was inactive.

As for `COc1cc(S(N)(=O)=O)cc(C(=O)O)c1OC`, the result was inactive.

These data come from PubChem BioAssay (NCATS).
